COUP-TFII inh – NR2F2 transcriptional activity inhibitors, primary screen, cell-based, luciferase reporter, HEK293T, luminescence; COUP transcription factor 2 (Homo sapiens), P24468; HEK293T NGFI-A luciferase reporter; inhibition, % at 8.6 µM; 370,000 tested, 0.7% active; AID 686940, 2013;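 active means inhibition above a per-plate cutoff, mean inhibition of test wells between control levels plus 3 SD, cut at about 38% in these data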;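 further: cells cotransfected with COUP-TFII expression vector driving the NGFI-A reporter; 0% = median of COUP-TF2 test wells and 100% = reporter-only cells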
SRC3 inh – SRC3 coactivator transcriptional activity inhibitors, primary screen, cell-based, luminescence; HEK293 GAL4-SRC3 luciferase reporter; 360,000 tested, 0.17% active; inhibition, % at 3.6 µM; AID 588352, 2011;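 active means inhibition above a per-campaign cutoff, the mean of all compounds plus 3 SD, cut at about 60% in these data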;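 further: 0% = DMSO-treated cells and 100% = gossypol-treated cells at 36 µM; higher means less SRC3-driven luciferase light from the GAL4 reporter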
Target sequence (Q9Y6Q9 whole entry, looked up, the tested form may be a part): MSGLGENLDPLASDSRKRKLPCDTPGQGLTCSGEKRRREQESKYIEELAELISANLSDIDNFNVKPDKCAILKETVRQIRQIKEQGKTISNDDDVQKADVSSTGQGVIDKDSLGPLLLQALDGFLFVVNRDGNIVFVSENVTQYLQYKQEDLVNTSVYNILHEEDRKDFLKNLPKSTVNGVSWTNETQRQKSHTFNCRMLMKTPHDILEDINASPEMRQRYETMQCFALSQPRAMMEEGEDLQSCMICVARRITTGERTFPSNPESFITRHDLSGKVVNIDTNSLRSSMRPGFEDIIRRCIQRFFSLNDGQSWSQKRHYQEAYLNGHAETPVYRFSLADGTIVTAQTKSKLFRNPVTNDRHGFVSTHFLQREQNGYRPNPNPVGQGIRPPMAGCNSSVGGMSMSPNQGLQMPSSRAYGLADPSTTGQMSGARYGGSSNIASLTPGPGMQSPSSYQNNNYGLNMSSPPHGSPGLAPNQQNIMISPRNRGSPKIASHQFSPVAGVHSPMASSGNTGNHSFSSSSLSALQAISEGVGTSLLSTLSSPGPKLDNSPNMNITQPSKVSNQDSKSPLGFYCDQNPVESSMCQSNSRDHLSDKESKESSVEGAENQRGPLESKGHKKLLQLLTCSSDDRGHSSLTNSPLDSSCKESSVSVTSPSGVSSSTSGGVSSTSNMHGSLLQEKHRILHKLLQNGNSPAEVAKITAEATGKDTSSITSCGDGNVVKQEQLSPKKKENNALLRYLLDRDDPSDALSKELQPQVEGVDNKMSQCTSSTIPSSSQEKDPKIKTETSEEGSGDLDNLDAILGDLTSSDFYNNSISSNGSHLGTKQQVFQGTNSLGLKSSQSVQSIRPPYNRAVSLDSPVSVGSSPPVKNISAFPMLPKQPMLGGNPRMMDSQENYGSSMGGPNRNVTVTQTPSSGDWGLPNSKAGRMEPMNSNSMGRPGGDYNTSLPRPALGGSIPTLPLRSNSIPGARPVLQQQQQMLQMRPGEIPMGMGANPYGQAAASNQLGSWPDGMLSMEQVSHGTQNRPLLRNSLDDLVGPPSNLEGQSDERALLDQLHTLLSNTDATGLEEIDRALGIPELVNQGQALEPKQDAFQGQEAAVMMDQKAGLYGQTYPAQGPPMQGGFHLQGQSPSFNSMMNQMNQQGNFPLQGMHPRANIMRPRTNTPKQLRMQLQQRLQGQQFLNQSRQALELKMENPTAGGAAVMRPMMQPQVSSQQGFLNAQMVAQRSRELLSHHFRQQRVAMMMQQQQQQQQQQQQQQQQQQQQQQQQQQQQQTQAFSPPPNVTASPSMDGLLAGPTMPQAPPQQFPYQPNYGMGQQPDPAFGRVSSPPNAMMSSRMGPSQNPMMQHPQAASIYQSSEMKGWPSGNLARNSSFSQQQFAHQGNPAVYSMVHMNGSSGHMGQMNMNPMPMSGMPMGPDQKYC
NR5A2 inv ag – LRH-1 (NR5A2) inverse agonists, primary screen, cell-based, luminescence, HEK293T, StAR-luciferase reporter; Nuclear receptor subfamily 5 group A member 2 (Homo sapiens), O00482; LRH-1 transfected, 24 h; inhibition, % at 3.6 µM; 360,000 tested, 0.13% active;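 active means inhibition above the mean inhibition of all tested compounds plus 3 SD, cut at about 73% in these data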;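 further: 0% = DMSO wells and 100% = reporter-only cells lacking LRH-1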
SRC2 inh – inhibition of GAL4-SRC2 driven luciferase reporter, primary screen, SRC2 inhibitor project, cell-based, luminescence; AID 651957, 2012; Nuclear receptor coactivator 2 (Homo sapiens), Q15596; 370,000 tested, 0.17% active; HEK293 GAL4-SRC2 luciferase reporter; inhibition, % at 9 µM;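 active means inhibition above the mean inhibition of all tested compounds plus 3 SD, set per campaign, cut at about 52% in these data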;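 further: 0% = DMSO treated cells and 100% = cells given Gossypol at 36 µM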
Gli-Sufu block – Gli-Sufu pathway antagonists, primary screen, luciferase luminescence, Sufu-KO-LIGHT cells, uHTS | Sufu-KO-LIGHT fibroblasts, Gli luciferase reporter luminescence | inhibition, % at 5 µM | 340,000 tested, 0.74% active | AID 588413, 2011;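 active means inhibition above about 55%, limit read from the data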;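 further: 0% = DMSO-treated cells and 100% = wells with medium but no cells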
NCOA1 inh – SRC1 coactivator transcriptional activity inhibitors, primary screen, cell-based, luminescence; Nuclear receptor coactivator 1 (Homo sapiens), Q15788; HEK293 GAL4-SRC1 luciferase reporter; inhibition, % at 3.6 µM; 360,000 tested, 0.12% active; AID 588354, 2011;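 active means inhibition above the campaign mean plus 3 SD, with each screening campaign given its own cutoff, cut at about 60% in these data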;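 further: 0% = DMSO treated cells and 100% = gossypol at 36 µM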
Gli antag conf – Gli-SUFU pathway antagonists, confirmation, single concentration, luciferase luminescence, Sufu-KO-LIGHT cells. shares compounds with Gli-Sufu block. AID 602428, 2012. Gli luciferase reporter. 2,500 tested, 40% active. inhibition, % at 5 µM;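 active means mean inhibition at 5 µM reaching about 45%, limit read from the data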;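 further: plate controls were DMSO-treated cells for no effect and wells lacking cells for full effect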
Gli cytotox – cytotoxicity in Sufu-KO-LIGHT cells, confirmation, cytotoxicity control for Gli-SUFU antagonist project, cell-based, ATP luminescence, single concentration; cytotoxicity, % at 5 µM; shares compounds with Gli-Sufu block; 2,500 tested, 32% active;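 active means mean cytotoxicity at 5 µM above about 25%, limit read from the data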;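 further: cells exposed to compound overnight for roughly 16 to 18 hours; plate controls were DMSO wells with cells for no effect and medium without cells for full effect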
Wnt3a cs – Wnt3a reporter signal inhibition, confirmation, counter-screen for Gli-SUFU antagonist project, Wnt-LIGHT cells, luminescence, single concentration; AID 651995, 2013; inhibition, % at 6.25 µM; shares compounds with Gli-Sufu block; 2,500 tested, 20% active; Wnt3a-driven luciferase reporter;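 active means mean inhibition above about 25%, limit read from the data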
Numbers without * were called inactive; · = not tested or not shown. Hits are enriched below; roughly 1.3% of the tested compounds scored in any of these assays.

SMILES | COUP-TFII inh | SRC3 inh | NR5A2 inv ag | SRC2 inh | Gli-Sufu block | NCOA1 inh | Gli antag conf | Gli cytotox | Wnt3a cs
C=CCOc1ccccc1CNCCc1ccc(S(N)(=O)=O)cc1 | 8 | 20 | 10 | 9 | 10 | 16 | · | · | ·
CCCC1CCC2(CCCN2CCOC(=O)Nc2ccccc2C)CC1 (centres undefined) | 3 | · | · | · | · | · | · | · | ·
N#Cc1ccc(OCC(=O)NNC(=S)NC2CCCCC2)cc1 | -8 | -3 | -13 | 3 | 58* | -20 | 25 | 4 | -5
COCCNc1nc(NCc2ccccc2OC)c2sccc2n1 | 27 | -1 | 22 | 10 | · | -2 | · | · | ·
COc1cc(C(=O)N(C)CC2CCN(CCc3cccc(C(F)(F)F)c3)CC2)ccc1C | 17 | -2 | -10 | 16 | 58* | -5 | 21 | -7 | -30
C=CCn1c(SCc2c(C)noc2C)nc2cc(C(=O)O)ccc2c1=O | -6 | 8 | 3 | 2 | 0 | -10 | · | · | ·
O=C(CN[C@@H](Cc1c[nH]c2ccccc12)C(=O)NCCc1c[nH]c2ccccc12)NC1CCCCC1 | 9 | · | · | · | · | · | · | · | ·
COc1cccc(CNC(=O)CCNC(=O)c2ccco2)c1 | -5 | 15 | 12 | 16 | -7 | 1 | · | · | ·
COC(=O)c1ccc(/C=C2/SC(=S)N(CCCC(=O)Nc3ccc(O)cc3)C2=O)cc1 | 19 | 9 | -2 | 36 | 19 | -6 | · | · | ·
CCOc1cc(/C=C2\CCCC(C(=O)C(F)(F)F)=C2O)ccc1O | 32 | 13 | -8 | 17 | 59* | -24 | 7 | 1 | -58
CCN(CC)c1ccc(CNc2nc3ccccc3n2CCN2CCOCC2)cc1 | 15 | 6 | -11 | 2 | 52 | -48 | 31 | 24 | -39
Cc1cc(C)nc(/N=C(\N)Nc2ccccc2-c2ccccc2)n1 | 12 | 34 | 7 | 23 | 60* | -13 | 43 | 12 | -16
O=c1c2ccccc2n(Cc2ccno2)n1[C@@H](Cc1ccccc1)Cn1cc(C2CCCC2)nn1 | -13 | · | · | 11 | · | · | · | · | ·
Cc1c(C(=O)OCC(=O)N2CC(=O)Nc3ccccc32)oc2ccccc12 | 9 | -8 | 17 | 4 | 94* | 8 | 12 | 14 | -35
CCCCCCCCCCCC1N=C(N)NC(CCCO)=C1C(=O)OC (centres undefined) | 11 | 20 | 11 | 11 | 78* | -8 | 23 | 10 | 27*
CC(C)CN1C(=O)[C@@]2(CC(=O)N(C)C2c2ccccc2)c2cc(-n3cc(CCCC#N)nn3)ccc21 (some centres undefined) | -4 | · | · | -5 | · | · | · | · | ·
COC(=O)[C@]12C[C@H](CC(=O)NCCC(C)C)C(=O)N(Cc3ccco3)C1=C[C@H](COCc1ccccc1)O[C@@H]2C | -8 | · | · | 14 | · | · | · | · | ·
C=CCn1c(SCn2nnc3ccccc3c2=O)nc2scc(-c3cccs3)c2c1=O | -6 | 9 | -11 | -9 | 52 | 14 | 14 | 21 | 0
N#Cc1ccc(S(=O)(=O)N2CCCc3nc(-c4ccccc4)ccc32)cc1 | 1 | · | · | -8 | · | · | · | · | ·
COCCNC(=S)N(C)[C@H]1C[C@H]2c3[nH]c4c(-c5ccccc5)cccc4c3CCN2C[C@H]1[C@H](C)O | 11 | · | · | -12 | · | · | · | · | ·
CC1Cc2cc(S(=O)(=O)N3CCC(C(=O)N4CCN(c5ccccc5F)CC4)CC3)ccc2N1C(=O)C1CC1 (centres undefined) | 18 | 2 | 19 | 31 | 54 | -35 | 62* | 24 | 5
Cc1ccc(CN2CCC(CNC(=O)Nc3ccccc3F)CC2)cc1 | 9 | 6 | 4 | -10 | 50 | 15 | 31 | 9 | -9
O=C(Nc1cccc(Cl)c1)Nc1nnc(-c2ccncc2)s1 | 9 | 52 | 5 | 23 | 57* | 43 | 61* | 19 | 69*
O=C(c1ccc2c(=O)n(C3CCCC3)c(=S)[nH]c2c1)N1CCCCCC1 | 7 | 4 | 3 | -11 | 57* | -26 | 51* | 35* | -24
Cc1ccc(NC(=S)Nc2cc(C(=O)O)ccc2N2CC3CC(C2)c2cccc(=O)n2C3)cc1C (centres undefined) | -5 | -7 | -28 | -34 | 79* | -12 | -4 | 22 | -7
SMILES | COUP-TFII inh | SRC3 inh | NR5A2 inv ag | SRC2 inh | Gli-Sufu block | NCOA1 inh | Gli antag conf | Gli cytotox | Wnt3a cs
Cc1ccc(F)cc1C(=O)N(Cc1ccccn1)CC1CCCO1 (centres undefined) | -8 | · | · | -1 | · | · | · | · | ·
O=C1N2Cc3ccccc3C2CS(=O)(=O)N1CCc1ccccc1 (centres undefined) | -16 | · | · | -14 | · | · | · | · | ·
Cc1ccc(-n2c(SCC(=O)c3ccc(Br)cc3)nnc2-c2ccncc2)cc1 | -5 | · | · | -10 | · | · | · | · | ·
CCOC(=O)NC[C@@]1(C(=O)OC)CC(=O)N(C)[C@@H]1c1ccccc1 | -18 | · | · | 4 | · | · | · | · | ·
CCOC(=O)N1CCN(C(=O)Cn2ccc3c(OC)cccc3c2=O)CC1 | 6 | 9 | 10 | -4 | 54 | 16 | 21 | 0 | 10
Cc1nn(-c2ccccc2)c2sc(C(=O)N3CCN(C(c4ccccc4)c4ccc(Cl)cc4)CC3)cc12 (centres undefined) | -18 | · | · | -5 | · | · | · | · | ·
CCOC(=O)c1c(C)[nH]c(C)c1S(=O)(=O)N(C)CC(=O)NCc1cccc(C)c1 | -12 | -7 | -3 | 7 | 51 | 4 | 5 | -4 | -23
Cc1cc(C)cc(-n2ncc3c2CCCC3NC(=O)CN2CCCC2=O)c1 (centres undefined) | -17 | -10 | -1 | 3 | 6 | -21 | · | · | ·
Cc1cc(Nc2ccccc2Br)n2nc(C)nc2n1 | 6 | 22 | 17 | 9 | 54 | 10 | 12 | 4 | 8
CCCCN1CN2Cc3cc(F)ccc3C2CS1(=O)=O (centres undefined) | 4 | · | · | -13 | · | · | · | · | ·
COc1ccc(N2CCn3c2nc2c3c(=O)n(CCCc3ccccc3)c(=O)n2C)c(OC)c1 | 12 | 14 | 10 | -14 | 51 | -1 | 55* | 35* | 5
Cn1c(CNC(=O)CCNC(=O)c2ccccc2F)cc(=O)n(C)c1=O | -5 | 4 | 18 | 11 | 1 | -13 | · | · | ·
O=C(/C=C/c1cccnc1)c1ccc([N+](=O)[O-])cc1 | 7 | 16 | 3 | 0 | -22 | -18 | · | · | ·
COc1ccc(-c2nc3n(c(=O)c2C#N)CCS3)cc1 | -12 | 5 | 1 | 28 | 56* | 2 | 14 | 19 | -21
CCCCCCc1cc2cc(C(=O)Nc3cccc(OC)c3)c(=O)oc2cc1O | -19 | -3 | 4 | 6 | 61* | -9 | 58* | 13 | 79*
